# The supplement of paper PMC9446081
# ± gives the standard deviation of the averaged measurements.
# Legend:
# Test in all cases: relative enzymatic activity vs untreated control (fraction); higher = less inhibition
# Settings in all cases: 100 µM; incubation time: 2 h at 37 C
# DNA gyrase = test system: DNA gyrase
# Experimental: (§1)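 In vitro enzymatic inhibition assays (ProFoldin kits) for 12 purified essential E. coli enzymes or complexes, each treated with 218 active antibacterial compounds at 100 µM for 2 h at 37°C. Read-outs were fluorescence or absorbance (phosphate detection, dye binding), converted to activity via standard curves and expressed relative to untreated DMSO controls.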
# DNA helicase = DNA helicase (UniProt P0ACB1)
# DNA helicase, sequence (P0ACB1 whole entry): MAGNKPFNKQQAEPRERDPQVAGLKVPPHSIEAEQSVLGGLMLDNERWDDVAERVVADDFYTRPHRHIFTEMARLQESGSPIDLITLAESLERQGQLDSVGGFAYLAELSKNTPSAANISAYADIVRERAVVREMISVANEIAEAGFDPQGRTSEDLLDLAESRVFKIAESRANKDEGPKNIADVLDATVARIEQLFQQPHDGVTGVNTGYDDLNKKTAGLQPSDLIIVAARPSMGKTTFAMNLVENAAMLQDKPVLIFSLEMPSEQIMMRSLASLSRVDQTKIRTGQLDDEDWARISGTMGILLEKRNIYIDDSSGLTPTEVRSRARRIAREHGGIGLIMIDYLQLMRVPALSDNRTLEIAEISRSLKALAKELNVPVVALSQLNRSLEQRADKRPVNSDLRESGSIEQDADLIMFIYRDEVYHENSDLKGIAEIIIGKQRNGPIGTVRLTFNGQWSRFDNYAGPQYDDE
# Experimental: as §1
# DNA ligase = DNA ligase (UniProt B1XA82)
# DNA ligase, sequence (B1XA82 whole entry): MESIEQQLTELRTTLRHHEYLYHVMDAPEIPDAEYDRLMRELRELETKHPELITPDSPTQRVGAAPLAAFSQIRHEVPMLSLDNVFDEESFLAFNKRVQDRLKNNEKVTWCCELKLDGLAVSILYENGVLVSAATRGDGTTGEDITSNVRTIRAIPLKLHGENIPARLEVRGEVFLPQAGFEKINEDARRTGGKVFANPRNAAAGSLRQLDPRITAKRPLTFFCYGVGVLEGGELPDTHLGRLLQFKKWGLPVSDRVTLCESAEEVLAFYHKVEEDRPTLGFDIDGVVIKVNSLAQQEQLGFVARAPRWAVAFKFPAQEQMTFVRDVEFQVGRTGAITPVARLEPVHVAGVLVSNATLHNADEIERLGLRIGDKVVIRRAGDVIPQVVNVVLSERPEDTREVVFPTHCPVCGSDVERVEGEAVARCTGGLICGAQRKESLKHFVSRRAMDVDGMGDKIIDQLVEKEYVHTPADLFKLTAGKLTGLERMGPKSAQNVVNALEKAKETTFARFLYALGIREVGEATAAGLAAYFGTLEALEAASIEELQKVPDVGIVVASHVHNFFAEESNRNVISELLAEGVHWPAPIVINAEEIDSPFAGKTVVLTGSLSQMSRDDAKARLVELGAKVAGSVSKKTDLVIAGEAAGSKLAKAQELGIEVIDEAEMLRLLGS
# Experimental: as §1
# DNA polymerase = DNA polymerase (UniProt P10443)
# DNA polymerase, sequence (P10443 whole entry): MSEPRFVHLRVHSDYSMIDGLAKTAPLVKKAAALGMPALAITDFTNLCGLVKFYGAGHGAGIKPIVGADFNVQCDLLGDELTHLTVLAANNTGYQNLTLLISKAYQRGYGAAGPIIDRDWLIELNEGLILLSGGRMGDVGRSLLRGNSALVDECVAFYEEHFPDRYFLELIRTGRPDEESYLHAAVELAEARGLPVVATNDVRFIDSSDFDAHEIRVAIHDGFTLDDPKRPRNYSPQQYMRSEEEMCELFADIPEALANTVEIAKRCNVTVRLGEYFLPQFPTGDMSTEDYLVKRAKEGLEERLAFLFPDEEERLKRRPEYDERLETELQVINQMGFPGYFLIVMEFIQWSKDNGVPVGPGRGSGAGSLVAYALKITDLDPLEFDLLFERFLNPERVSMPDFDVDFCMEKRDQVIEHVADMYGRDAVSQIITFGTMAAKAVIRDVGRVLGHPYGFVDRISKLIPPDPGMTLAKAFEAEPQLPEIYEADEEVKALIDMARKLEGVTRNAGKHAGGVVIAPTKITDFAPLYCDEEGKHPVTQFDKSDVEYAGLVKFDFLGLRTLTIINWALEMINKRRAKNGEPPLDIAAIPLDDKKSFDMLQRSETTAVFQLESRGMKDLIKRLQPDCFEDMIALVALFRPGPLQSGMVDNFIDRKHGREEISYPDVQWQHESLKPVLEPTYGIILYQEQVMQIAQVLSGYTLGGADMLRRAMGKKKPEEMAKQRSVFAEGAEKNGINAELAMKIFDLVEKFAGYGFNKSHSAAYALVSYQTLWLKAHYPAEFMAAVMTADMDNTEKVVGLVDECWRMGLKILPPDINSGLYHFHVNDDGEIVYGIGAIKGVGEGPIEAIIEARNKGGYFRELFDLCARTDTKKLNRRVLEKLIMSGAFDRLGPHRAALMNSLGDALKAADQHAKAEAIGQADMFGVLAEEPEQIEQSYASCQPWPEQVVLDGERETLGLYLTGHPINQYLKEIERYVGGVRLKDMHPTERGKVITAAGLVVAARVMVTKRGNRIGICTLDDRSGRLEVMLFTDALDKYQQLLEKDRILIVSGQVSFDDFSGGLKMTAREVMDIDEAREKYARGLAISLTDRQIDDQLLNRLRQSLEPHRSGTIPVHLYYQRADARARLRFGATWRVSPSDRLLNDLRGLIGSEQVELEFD
# Experimental: as §1
# DNA primase = DNA primase (UniProt P0ABS7)
# DNA primase, sequence (P0ABS7 whole entry): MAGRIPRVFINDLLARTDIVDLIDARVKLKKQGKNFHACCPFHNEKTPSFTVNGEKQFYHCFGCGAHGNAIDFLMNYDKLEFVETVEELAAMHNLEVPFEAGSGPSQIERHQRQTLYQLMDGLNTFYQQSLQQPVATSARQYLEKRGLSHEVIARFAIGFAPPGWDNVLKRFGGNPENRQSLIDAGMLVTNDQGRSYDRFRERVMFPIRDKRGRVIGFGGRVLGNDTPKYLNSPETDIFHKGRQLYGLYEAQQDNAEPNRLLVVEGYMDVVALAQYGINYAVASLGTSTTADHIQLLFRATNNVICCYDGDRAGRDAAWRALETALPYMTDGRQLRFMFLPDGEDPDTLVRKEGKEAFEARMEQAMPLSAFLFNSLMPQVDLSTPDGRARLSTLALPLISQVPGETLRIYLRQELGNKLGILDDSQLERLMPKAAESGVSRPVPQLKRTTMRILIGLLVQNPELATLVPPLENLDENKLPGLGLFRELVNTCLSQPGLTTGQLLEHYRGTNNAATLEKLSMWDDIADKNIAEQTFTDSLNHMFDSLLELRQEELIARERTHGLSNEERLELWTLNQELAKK
# Experimental: as §1
# GlmU = GlmU (UniProt A7ZTU1)
# GlmU, sequence (A7ZTU1 whole entry, looked up): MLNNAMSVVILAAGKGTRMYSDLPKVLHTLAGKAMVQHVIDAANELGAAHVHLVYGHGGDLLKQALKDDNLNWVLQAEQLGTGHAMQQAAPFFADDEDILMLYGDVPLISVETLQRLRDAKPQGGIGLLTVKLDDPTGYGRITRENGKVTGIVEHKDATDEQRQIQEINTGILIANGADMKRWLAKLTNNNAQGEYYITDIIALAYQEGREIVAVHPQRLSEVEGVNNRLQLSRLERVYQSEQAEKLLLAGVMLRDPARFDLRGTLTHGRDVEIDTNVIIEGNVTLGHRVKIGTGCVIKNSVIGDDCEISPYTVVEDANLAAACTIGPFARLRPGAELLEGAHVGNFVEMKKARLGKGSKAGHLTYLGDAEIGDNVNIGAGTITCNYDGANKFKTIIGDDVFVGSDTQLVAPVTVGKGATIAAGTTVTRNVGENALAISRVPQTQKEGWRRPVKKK
# Experimental: as §1
# Guanlyate kinase = Guanlyate kinase (UniProt Q0TBG1)
# Guanlyate kinase, sequence (Q0TBG1 whole entry): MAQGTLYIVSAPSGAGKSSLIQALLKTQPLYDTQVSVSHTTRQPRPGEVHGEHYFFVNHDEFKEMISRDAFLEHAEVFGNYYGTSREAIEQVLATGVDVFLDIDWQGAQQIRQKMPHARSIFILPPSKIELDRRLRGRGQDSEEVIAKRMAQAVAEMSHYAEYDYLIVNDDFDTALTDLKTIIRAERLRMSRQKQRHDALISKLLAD
# Experimental: as §1
# MurA = MurA (UniProt Q3YX52)
# MurA, sequence (Q3YX52 whole entry): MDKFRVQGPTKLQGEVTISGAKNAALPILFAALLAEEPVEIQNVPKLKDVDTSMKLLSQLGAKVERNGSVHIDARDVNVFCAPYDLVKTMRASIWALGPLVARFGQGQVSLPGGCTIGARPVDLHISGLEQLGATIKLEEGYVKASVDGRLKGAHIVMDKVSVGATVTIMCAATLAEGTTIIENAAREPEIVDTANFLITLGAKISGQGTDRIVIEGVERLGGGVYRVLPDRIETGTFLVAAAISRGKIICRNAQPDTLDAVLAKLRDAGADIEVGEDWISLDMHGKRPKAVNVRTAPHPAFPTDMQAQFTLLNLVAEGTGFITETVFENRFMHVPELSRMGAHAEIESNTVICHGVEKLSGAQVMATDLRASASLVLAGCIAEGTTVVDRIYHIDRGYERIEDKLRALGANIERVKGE
# Experimental: as §1
# MurD = molecular target: T1, MurD (UniProt P14900)
# T1 sequence (whole entry): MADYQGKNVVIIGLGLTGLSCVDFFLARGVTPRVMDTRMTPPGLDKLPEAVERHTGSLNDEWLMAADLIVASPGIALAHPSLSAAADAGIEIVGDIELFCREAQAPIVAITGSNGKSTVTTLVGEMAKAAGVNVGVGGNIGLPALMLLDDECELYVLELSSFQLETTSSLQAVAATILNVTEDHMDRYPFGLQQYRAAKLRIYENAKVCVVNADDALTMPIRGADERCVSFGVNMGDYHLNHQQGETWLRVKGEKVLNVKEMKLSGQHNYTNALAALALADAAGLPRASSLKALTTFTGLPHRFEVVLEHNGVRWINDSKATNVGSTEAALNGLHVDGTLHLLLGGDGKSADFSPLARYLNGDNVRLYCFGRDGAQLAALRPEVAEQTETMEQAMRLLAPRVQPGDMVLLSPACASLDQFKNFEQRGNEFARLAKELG
# Experimental: as §1
# MurF = molecular target: T2, MurF (UniProt P11880)
# T2 sequence (whole entry): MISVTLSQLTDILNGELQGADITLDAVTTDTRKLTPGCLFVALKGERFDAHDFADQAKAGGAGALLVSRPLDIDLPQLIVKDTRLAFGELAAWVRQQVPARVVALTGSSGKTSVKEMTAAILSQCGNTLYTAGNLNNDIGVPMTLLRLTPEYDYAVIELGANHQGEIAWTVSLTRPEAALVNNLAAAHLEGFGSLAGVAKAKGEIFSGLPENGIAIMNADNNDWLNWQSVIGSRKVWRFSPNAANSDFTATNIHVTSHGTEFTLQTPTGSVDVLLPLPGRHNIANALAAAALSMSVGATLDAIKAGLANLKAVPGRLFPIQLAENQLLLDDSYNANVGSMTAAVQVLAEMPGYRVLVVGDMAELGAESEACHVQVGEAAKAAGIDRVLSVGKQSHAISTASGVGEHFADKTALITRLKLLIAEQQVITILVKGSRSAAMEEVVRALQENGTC
# Experimental: as §1
# RNA polymerase = test system: RNA polymerase
# Experimental: as §1
Structure (SMILES),relative enzymatic activity (DNA gyrase),relative enzymatic activity (DNA helicase),relative enzymatic activity (DNA ligase),relative enzymatic activity (DNA polymerase),relative enzymatic activity (DNA primase),relative enzymatic activity (GlmU),relative enzymatic activity (Guanlyate kinase),relative enzymatic activity (MurA),relative enzymatic activity (MurD),relative enzymatic activity (MurF),relative enzymatic activity (RNA polymerase)
CON=C(C(=O)N[C@@H]1C(=O)N2C(C(=O)OCOC(=O)C(C)(C)C)=C(C=Cc3scnc3C)CS[C@H]12)c1csc(N)n1,0.622 ± 0.19,0.322 ± 0.0034,0.899 ± 0.1,0.496 ± 0.7,0.83003 ± 0.00016,0.838 ± 0.01,0.842 ± 0.11,0.335 ± 0.12,0.147 ± 0.21,0.855 ± 0.25,0.945 ± 0.2
CO/N=C(\C(=O)N[C@@H]1C(=O)N2C(C(=O)O)=C(CSC(=O)c3ccco3)CS[C@H]12)c1csc(N)n1,0.0013 ± 0.0018,0.049 ± 0.0096,0.817 ± 0.063,0.312 ± 0.026,0.533 ± 0.092,0.492 ± 0.17,0.778 ± 0.12,0.0403 ± 0.017,0.125 ± 0.094,0.82 ± 0.26,0.602 ± 0.68
CC(C)(O/N=C(\C(=O)N[C@@H]1C(=O)N2C(C(=O)O)=C(C[n+]3ccccc3)CS[C@H]12)c1csc(N)n1)C(=O)O,0.662 ± 0.56,0.577 ± 0.24,0.86 ± 0.088,1.1 ± 0.22,0.791 ± 0.01,1.01 ± 0.032,0.94 ± 0.075,0.0696 ± 0.019,0.613 ± 0.43,0.935 ± 0.24,0.829 ± 0.16
CC(C)(O/N=C(\C(=O)N[C@@H]1C(=O)N2C(C(=O)O)=C(C[N+]3(CCNC(=O)c4ccc(O)c(O)c4Cl)CCCC3)CS[C@H]12)c1csc(N)n1)C(=O)O,0.401 ± 0.11,0.506 ± 0.075,0.933 ± 0.058,1.05 ± 0.32,0.753 ± 0.013,0.92 ± 0.062,0.834 ± 0.094,0.0569 ± 0.016,0.515 ± 0.35,1.01 ± 0.23,0.672 ± 0.082
O=C(O)c1c(O)c2c([nH]c1=O)CCCC2,0.374 ± 0.066,0.479 ± 0.056,1.18 ± 0.34,1.08 ± 0.16,0.752 ± 0.029,0.975 ± 0.042,0.874 ± 0.041,0.769 ± 0.13,0.611 ± 0.39,0.899 ± 0.18,0.636 ± 0.18
COc1cc(Cc2cnc(N)nc2N)cc(OC)c1OC,0.772 ± 0.45,0.617 ± 0.18,1.12 ± 0.24,1.36 ± 0.46,0.685 ± 0.15,1.009 ± 0.0036,1.01 ± 0.05,0.706 ± 0.023,0.589 ± 0.4,0.569 ± 0.81,0.887 ± 0.074
CC(C)[C@@H](CC[C@@H](C)[C@H]1CC[C@H]2[C@@H]3[C@H](O)C[C@H]4C[C@@H](NCCCNCCCCN)CC[C@]4(C)[C@H]3CC[C@]12C)OS(=O)(=O)O,1.22 ± 0.062,0.08494 ± 0.00041,0.712 ± 0.095,0.0811 ± 0.015,0.432 ± 0.11,0.899 ± 0.069,0.231 ± 0.024,0.17 ± 0.006,0.6 ± 0.42,0.896 ± 0.23,0.14 ± 0.012
CO/N=C(\C(=O)N[C@@H]1C(=O)N2C(C(=O)O)=C(C)CS[C@H]12)c1csc(N)n1,0.614 ± 0.47,0.628 ± 0.2,0.904 ± 0.086,0.906 ± 0.062,0.822 ± 0.035,1.018 ± 0.0077,0.836 ± 0.015,0.479 ± 0.18,0.613 ± 0.43,0.979 ± 0.21,0.826 ± 0.098
O=C([O-])CCC(=O)OCC(NC(=O)C(Cl)Cl)C(O)c1ccc([N+](=O)[O-])cc1.[Na+] (stereo unspecified),1.05 ± 0.13,0.463 ± 0.053,0.965 ± 0.047,1.27 ± 0.34,0.718 ± 0.2,1.02 ± 0.042,1.025 ± 0.0099,0.872 ± 0.038,0.578 ± 0.37,0.957 ± 0.19,0.838 ± 0.064
CC1CN(c2c(F)c(F)c3c(=O)c(C(=O)O)cn(C4CC4)c3c2F)CC(C)N1 (stereo unspecified),0.063 ± 0.089,0.599 ± 0.21,1.09 ± 0.085,0.509 ± 0.72,0.8561 ± 0.0075,0.97 ± 0.066,0.949 ± 0.073,0.676 ± 0.015,0.597 ± 0.41,1.09 ± 0.014,0.847 ± 0.13
Cc1c(N)nc([C@H](CC(N)=O)NC[C@H](N)C(N)=O)nc1C(=O)N[C@H](C(=O)N[C@H](C)[C@@H](O)[C@H](C)C(=O)N[C@H](C(=O)NCCc1nc(-c2nc(C(=O)NCCCNCCCCN)cs2)cs1)[C@@H](C)O)[C@@H](O[C@@H]1O[C@@H](CO)[C@@H](O)[C@H](O)[C@@H]1O[C@@H]1O[C@H](CO)[C@@H](O)[C@H](OC(N)=O)[C@@H]1O)c1c[nH]cn1,0.0474 ± 0.067,0.732 ± 0.39,0.811 ± 0.15,0.308 ± 0.022,0.762 ± 0.041,0.988 ± 0.023,0.871 ± 0.084,0.872 ± 0.13,0.622 ± 0.4,0.281 ± 0.39,0.75 ± 0.034
CC1COc2c(N3CCN(C)CC3)c(F)cc3c(=O)c(C(=O)O)cn1c23 (stereo unspecified),0.0425 ± 0.06,0.698 ± 0.077,1.39 ± 0.046,1.3 ± 0.35,0.722 ± 0.2,1.1 ± 0.2,0.937 ± 0.12,0.757 ± 0.05,0.584 ± 0.4,0.976 ± 0.2,1.16 ± 0.38
CCN1CCN(C(=O)NC(C(=O)NC2C(=O)N3C2SC(C)(C)C3C(=O)[O-])c2ccccc2)C(=O)C1=O.[Na+] (stereo unspecified),0.801 ± 0.4,0.634 ± 0.2,1.1 ± 0.11,1.32 ± 0.43,0.757 ± 0.24,0.886 ± 0.12,0.965 ± 0.12,0.612 ± 0.16,0.587 ± 0.41,0.938 ± 0.29,0.916 ± 0.077
O=C1NCCN1c1ncc([N+](=O)[O-])s1,0.684 ± 0.55,0.564 ± 0.22,0.852 ± 0.12,1.16 ± 0.25,0.839 ± 0.018,0.982 ± 0.011,0.863 ± 0.052,0.658 ± 0.11,0.628 ± 0.47,0.389 ± 0.55,0.792 ± 0.11
CON=C(C(=O)NC1C(=O)N2C(C(=O)[O-])=C(CSc3nc(=O)c([O-])nn3C)CSC12)c1csc(N)n1.O.O.O.[Na+].[Na+] (stereo unspecified),0.7 ± 0.45,0.48 ± 0.015,1.29 ± 0.4,1.13 ± 0.23,0.69 ± 0.18,0.996 ± 0.014,0.914 ± 0.065,0.124 ± 0.03,0.583 ± 0.4,0.955 ± 0.21,0.843 ± 0.073
CO/N=C(\C(=O)N[C@@H]1C(=O)N2C(C(=O)O)=C(CSc3nnnn3C)CS[C@H]12)c1csc(N)n1,1.08 ± 0.03,0.544 ± 0.23,0.749 ± 0.049,1.15 ± 0.25,0.827 ± 0.017,1.09 ± 0.046,0.883 ± 0.091,0.157 ± 0.032,0.611 ± 0.42,1.16 ± 0.11,0.8391 ± 0.00096
